Measured values as given in the supplement of paper PMC6555819.

What follows are sequences tested on PPARg:RXRa 270nM:90nM, anti-RXR (NR concentration 270 nM, RXRa partner concentration 90 nM) (assay: PBM binding z-score (relative to random genomic background probes); higher = stronger binding; sequences stand for … in GC…GCGATTGACAGCGTAGAATGAAGG).
Procedure, shortened: (§1)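 Binding buffer was PBS pH 7.4 with 2% milk, 0.02% Triton X-100, 1 mM DTT, 0.2 mg/mL BSA and 0.4 mg/ml salmon testes DNA. In it, ligand-free nuclear receptor dimers were incubated 1 h on custom Agilent 4×180K protein-binding microarrays carrying double-stranded probes. Antibodies against each partner (one per run) detected binding, and z-scores were calculated against random background probes after regression normalization of scanned fluorescence.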
Sequence CGTCCAAGGTGAAAGGTCAGTGAAGAGATGACGG has a PBM binding z-score of 8.09.
Sequence ACTAGTTGGTCAACTGAGGTCACACACAATTCGG has a PBM binding z-score of 3.01.
TCTCCTAGGTCAACGATGGTCAGCTAATCTGCTA was tested, and the PBM binding z-score was 3.76.
In the case of CAAACTAGGTCACAGAGGTCAAGGTCCGTGCGTA, the PBM binding z-score is reported as 8.21.
ACTCTGAGGACAAAGGTCAGAGCTACGCCAGTGA gave a PBM binding z-score of 7.
For TCATATAGGTAAACAGATGAAAGTCCGTAAGTTA, the PBM binding z-score was 2.08.
With GATACAGGGTCAGCTGGAGGCCAGAGTATGGAAA the PBM binding z-score was 3.62.
In the case of AGAATGAGGTTATTAAGGTCAGGGAATTGCGGTC, the PBM binding z-score is reported as 4.22.
For TCGAGAAGGTTACCAATGGGGCATTCAGCTTTCT, the PBM binding z-score was 1.49.
Work on TCGAGTAGGTAAGGGGCATTCAGAATGGCGTCGA yielded a PBM binding z-score of 1.71.
In the case of TCTCGGAGGACACGAAGGTCAGATCTTTCCAGAG, the PBM binding z-score is reported as 1.77.
In the case of ATACCAAGGTGATCGTAAGGTCGTTGATACTAAC, the PBM binding z-score is reported as 0.737.
CTACCAAGGTGAACAAGGTCGTTGATTACTATTC was tested, and the PBM binding z-score was 1.4.
In the case of AATACAGGATCATCGTAGGCCAGAGTACGCACAG, the PBM binding z-score is reported as 0.159.
In the case of ATACCACGGTGATCGTGAGGTCGTTGATACTAAC, the PBM binding z-score is reported as 0.0838.
Work on GCTTGTAGATCAAGGTTAGGAAAGACTAAGCTAA yielded a PBM binding z-score of 0.548.
In the case of CGAACTAGGTCAGACCAGGACAGTGAAGGATGAT, the PBM binding z-score is reported as 5.08.
With CCGACTGGGGCAAAGGTTACCATTCTCAGTACGA the PBM binding z-score was 9.61.

The sequences below were run on PPARg:RXRa 30nM:10nM, anti-RXR (NR concentration 30 nM, RXRa partner concentration 10 nM) in the same assay as above.
Procedure, shortened: as §1
Work on ATCTCAAGGTAAAGTTCAGTGAAAGATCGATAGA yielded a PBM binding z-score of 1.67.
GCTAGTTGGTTAGTAAAAGGTCACACACCGGTCG showed a PBM binding z-score of 1.87.
Work on CCTAGTTGGTCAGGAGGTCACTCACCGGATATGA yielded a PBM binding z-score of 1.11.
For ACGAGCAGGCCAAGGGTCACTCAAGATTAGTCCG, the PBM binding z-score was 3.74.
Work on TGAATGAGGTTATAAGTTCAGGGAACGTTGCAAA yielded a PBM binding z-score of 1.55.
ATTTCTAGGTAAGACTCAGTTCAGTGAAGAACGC gave a PBM binding z-score of 0.807.
TCTATTAGTTGAAGGGCAACCGCCGAGTCCGTTT gave a PBM binding z-score of 3.81.
In the case of TCTAGCAGGCCGGAGGGTCACTCAAGAGGTACGG, the PBM binding z-score is reported as 1.19.
Work on TCTCGGAGGACACGAAAGGTTAGAGCTCGACATC yielded a PBM binding z-score of 2.52.
Sequence ATATGTAGGTTACATCCGGGTCAATCAGGCTATG has a PBM binding z-score of 2.62.
Sequence GATACAGGGTAAAGGCCAGAGTACGCGTATTGAT has a PBM binding z-score of 3.7.
CCGACTGGGGCATAAGGTTGCCATAAGCCAGCCC gave a PBM binding z-score of -0.189.
For CCTCGGAGGACAGAAGGTCAGAGCAGTCCGCTTT, the PBM binding z-score was -0.57.
Work on ACTATTAGGTGAGACGAGGGCAACCGATAGGTTG yielded a PBM binding z-score of 0.65.
In the case of CGAACTAGGTCACGAAAGGTCAAAGTCGAATGAC, the PBM binding z-score is reported as 6.75.
CCTTACAGGTCACTCCAGGTTATAGCATCGGAGT showed a PBM binding z-score of 1.52.
AGAATGAGGTTACCAAAGATCAGGGGAACGCTTG was tested, and the PBM binding z-score was 1.04.
For GCATTTAGGTAATACAAGGTGAAAGTCCGATTGT, the PBM binding z-score was 0.425.
TTACCAAGGTGAGCTGAGGTCATTGATCCAACTC showed a PBM binding z-score of 0.796.
AGAATGAGGATATTAAGATCAGGGAATTGCGGTC was tested, and the PBM binding z-score was -0.0325.
ACTGTTAGTTGACTTAGGGCAACCGATACGACGC gave a PBM binding z-score of 0.105.
ATCTCTAGGTAACCATGTTCAGTGAATGCCGAAC was tested, and the PBM binding z-score was 0.044.
CGTCCAAGGTGAAAGGTCAGTGAAGAGATGACGG gave a PBM binding z-score of 7.25.
ACTAGTTGGTCAACTGAGGTCACACACAATTCGG gave a PBM binding z-score of 0.826.
TCTCCTAGGTCAACGATGGTCAGCTAATCTGCTA was tested, and the PBM binding z-score was 3.64.
CAAACTAGGTCACAGAGGTCAAGGTCCGTGCGTA showed a PBM binding z-score of 6.84.
ACTCTGAGGACAAAGGTCAGAGCTACGCCAGTGA showed a PBM binding z-score of 5.4.
TCATATAGGTAAACAGATGAAAGTCCGTAAGTTA showed a PBM binding z-score of 3.81.
With GATACAGGGTCAGCTGGAGGCCAGAGTATGGAAA the PBM binding z-score was 1.24.
AGAATGAGGTTATTAAGGTCAGGGAATTGCGGTC was tested, and the PBM binding z-score was 1.62.
TCGAGAAGGTTACCAATGGGGCATTCAGCTTTCT gave a PBM binding z-score of 2.
TCGAGTAGGTAAGGGGCATTCAGAATGGCGTCGA gave a PBM binding z-score of 1.19.
Work on TCTCGGAGGACACGAAGGTCAGATCTTTCCAGAG yielded a PBM binding z-score of 2.61.
ATACCAAGGTGATCGTAAGGTCGTTGATACTAAC gave a PBM binding z-score of 0.111.
CTACCAAGGTGAACAAGGTCGTTGATTACTATTC was tested, and the PBM binding z-score was 0.0996.
AATACAGGATCATCGTAGGCCAGAGTACGCACAG gave a PBM binding z-score of 0.238.
ATACCACGGTGATCGTGAGGTCGTTGATACTAAC was tested, and the PBM binding z-score was -0.0631.
GCTTGTAGATCAAGGTTAGGAAAGACTAAGCTAA was tested, and the PBM binding z-score was -0.199.
In the case of CGAACTAGGTCAGACCAGGACAGTGAAGGATGAT, the PBM binding z-score is reported as 2.19.
CCGACTGGGGCAAAGGTTACCATTCTCAGTACGA was tested, and the PBM binding z-score was 8.44.

The sequences below were run on PPARg:RXRa 90nM:30nM, anti-RXR (NR concentration 90 nM, RXRa partner concentration 30 nM) in the same assay as above.
Procedure, shortened: as §1
For ATCTCAAGGTAAAGTTCAGTGAAAGATCGATAGA, the PBM binding z-score was 2.73.
GCTAGTTGGTTAGTAAAAGGTCACACACCGGTCG was tested, and the PBM binding z-score was 3.47.
Sequence CCTAGTTGGTCAGGAGGTCACTCACCGGATATGA has a PBM binding z-score of 2.75.
Sequence ACGAGCAGGCCAAGGGTCACTCAAGATTAGTCCG has a PBM binding z-score of 5.66.
TGAATGAGGTTATAAGTTCAGGGAACGTTGCAAA was tested, and the PBM binding z-score was 2.71.
In the case of ATTTCTAGGTAAGACTCAGTTCAGTGAAGAACGC, the PBM binding z-score is reported as 0.822.
Sequence TCTATTAGTTGAAGGGCAACCGCCGAGTCCGTTT has a PBM binding z-score of 2.91.
TCTAGCAGGCCGGAGGGTCACTCAAGAGGTACGG was tested, and the PBM binding z-score was 1.2.
Sequence TCTCGGAGGACACGAAAGGTTAGAGCTCGACATC has a PBM binding z-score of 2.03.
With ATATGTAGGTTACATCCGGGTCAATCAGGCTATG the PBM binding z-score was 4.47.
For GATACAGGGTAAAGGCCAGAGTACGCGTATTGAT, the PBM binding z-score was 5.48.
CCGACTGGGGCATAAGGTTGCCATAAGCCAGCCC was tested, and the PBM binding z-score was 1.12.
CCTCGGAGGACAGAAGGTCAGAGCAGTCCGCTTT was tested, and the PBM binding z-score was 0.201.
With ACTATTAGGTGAGACGAGGGCAACCGATAGGTTG the PBM binding z-score was 0.864.
CGAACTAGGTCACGAAAGGTCAAAGTCGAATGAC was tested, and the PBM binding z-score was 8.51.
CCTTACAGGTCACTCCAGGTTATAGCATCGGAGT gave a PBM binding z-score of 2.79.
Work on AGAATGAGGTTACCAAAGATCAGGGGAACGCTTG yielded a PBM binding z-score of 2.
With GCATTTAGGTAATACAAGGTGAAAGTCCGATTGT the PBM binding z-score was 0.682.
TTACCAAGGTGAGCTGAGGTCATTGATCCAACTC was tested, and the PBM binding z-score was 1.62.
AGAATGAGGATATTAAGATCAGGGAATTGCGGTC showed a PBM binding z-score of -0.182.
ACTGTTAGTTGACTTAGGGCAACCGATACGACGC was tested, and the PBM binding z-score was -0.111.
ATCTCTAGGTAACCATGTTCAGTGAATGCCGAAC showed a PBM binding z-score of 0.484.
Work on CGTCCAAGGTGAAAGGTCAGTGAAGAGATGACGG yielded a PBM binding z-score of 8.46.
Sequence ACTAGTTGGTCAACTGAGGTCACACACAATTCGG has a PBM binding z-score of 2.8.
TCTCCTAGGTCAACGATGGTCAGCTAATCTGCTA showed a PBM binding z-score of 3.51.
With CAAACTAGGTCACAGAGGTCAAGGTCCGTGCGTA the PBM binding z-score was 8.39.
ACTCTGAGGACAAAGGTCAGAGCTACGCCAGTGA was tested, and the PBM binding z-score was 6.74.
TCATATAGGTAAACAGATGAAAGTCCGTAAGTTA was tested, and the PBM binding z-score was 3.18.
GATACAGGGTCAGCTGGAGGCCAGAGTATGGAAA showed a PBM binding z-score of 2.49.
AGAATGAGGTTATTAAGGTCAGGGAATTGCGGTC showed a PBM binding z-score of 3.18.
TCGAGAAGGTTACCAATGGGGCATTCAGCTTTCT was tested, and the PBM binding z-score was 1.69.
TCGAGTAGGTAAGGGGCATTCAGAATGGCGTCGA gave a PBM binding z-score of 1.41.
With TCTCGGAGGACACGAAGGTCAGATCTTTCCAGAG the PBM binding z-score was 2.
ATACCAAGGTGATCGTAAGGTCGTTGATACTAAC was tested, and the PBM binding z-score was 0.398.
Sequence CTACCAAGGTGAACAAGGTCGTTGATTACTATTC has a PBM binding z-score of 0.622.
For AATACAGGATCATCGTAGGCCAGAGTACGCACAG, the PBM binding z-score was 0.209.
In the case of ATACCACGGTGATCGTGAGGTCGTTGATACTAAC, the PBM binding z-score is reported as 0.19.
In the case of GCTTGTAGATCAAGGTTAGGAAAGACTAAGCTAA, the PBM binding z-score is reported as 0.557.
Work on CGAACTAGGTCAGACCAGGACAGTGAAGGATGAT yielded a PBM binding z-score of 3.95.
CCGACTGGGGCAAAGGTTACCATTCTCAGTACGA showed a PBM binding z-score of 11.7.
